From PubChem BioAssay
The list is not random: actives were taken first. Their share in the collection is about 7.3%.
ELG1 genotox – qHTS screen for small molecules that induce genotoxicity in human embryonic kidney (HEK293T) cells expressing luciferase-tagged ELG1. HEK293T ELG1-luciferase reporter, luminescence, 16 h. Potency, µM (highest dose often 46 µM), inactives show at the top dose activity change, positive = activation, hits mostly activators. 330,000 compounds, 1.3% hits. AID 504466, 2011; note: % of control where 0% means no effect; nearly all actives have a fitted effect of over 60% in size
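HEK293T cells expressing luciferase-tagged ELG1 were treated with compound or DMSO for 16 hr at 37°C. Luciferase activity was then read after 30 min with ONE-Glo at room temperature; rising signal flags genetic stress.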
SMN2 splice enh – qHTS Assay for Enhancers of SMN2 Splice Variant Expression; HEK293 SMN2-luciferase splicing reporter, luminescence, 30-36 h; 210,000 compounds, 2.8% hits; Potency, µM (titrated, usually from 46.1 µM), inactives show at the top dose activity change, positive = activation, actives largely listed as activators; note: % of control where 0% means no effect; nearly all actives have a fitted effect of over 55% in size
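HEK293 cells carry an SMN2 […]–luciferase reporter in which exon 7 inclusion puts luciferase in frame. Cells were plated 10-12 h before compound addition, then incubated 30-36 h at 37C. ONE-Glo luminescence was read; sodium butyrate at 4.5 mM final served as control.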
KinaseGlo FLuc – Counterscreen for Luciferase (Kinase-Glo TM) Inhibition | Potency, µM (doses to about 38.3 µM), for the others: at the top dose activity change, negative = inhibition, usual class: inhibitors | Kinase-Glo luciferase, ATP luminescence, 8 min | 200,000 compounds, 0.28% hits | Luciferin 4-monooxygenase (Photuris pensylvanica), Q27757 | AID 1379, 2008; note: % is set by controls: 0 for no effect and ±100 for the full control effect; nearly all actives have a fitted effect of over 60% in size
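Light output from Kinase-Glo luciferase with luciferin and 10 uM ATP in 50 mM imidazole pH 7.2, KCl, MgCl2, Tween 20, BSA; compound pin-delivered, 8-min ambient incubation, then luminescence read.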
NPC1 prom act – qHTS Assay for NPC1 Promoter Activators | Potency, µM (top dose mostly 9.22 µM), for the others: at the top dose activation, usual class: activators | 320,000 compounds, 2.4% hits | Huh7 NPC1 promoter luciferase reporter, 24 h; note: % of control where 0% means no effect; nearly all actives have a fitted effect of over 60% in size
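NPC1 promoter–luciferase Huh7 cells; 24 h compound; luminescence.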
Rab9 prom act – qHTS Assay for Rab9 Promoter Activators; Potency, µM (top dose mostly 9.22 µM), without a hit: at the highest dose activation, negative = inhibition, hits mostly activators; 320,000 compounds, 2.8% hits; Huh7 Rab9 promoter-luciferase reporter, luminescence, 24 h; note: % of control where 0% means no effect; nearly all actives have a fitted effect of over 60% in size
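Huh7 cells stably carrying a Rab9 promoter-luciferase reporter, 1500 cells per well in OP-MEM I with 10% FBS, treated with compound 24 hours at 37C. Luciferase activity read by luminescence after 10 minutes with Amplite reagent.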
FLuc counter – qHTS profiling assay for firefly luciferase inhibitor/activator using purifed enzyme and Km concentrations of substrates (counterscreen for miR-21 project); 360,000 compounds, 6.9% hits; Luciferin 4-monooxygenase (Photinus pyralis), P08659; AID 588342, 2011; Potency, µM (doses to about 57.5 µM), for inactives: at the highest dose activity change, negative = inhibition, most hits filed as inhibitors; purified FLuc, Km substrates, luminescence inhibition;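 note: plate controls were vehicle for no effect and reference inhibitor for full effect; nearly all actives have a fitted effect of over 55% in size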
Target sequence (P08659 whole entry, looked up): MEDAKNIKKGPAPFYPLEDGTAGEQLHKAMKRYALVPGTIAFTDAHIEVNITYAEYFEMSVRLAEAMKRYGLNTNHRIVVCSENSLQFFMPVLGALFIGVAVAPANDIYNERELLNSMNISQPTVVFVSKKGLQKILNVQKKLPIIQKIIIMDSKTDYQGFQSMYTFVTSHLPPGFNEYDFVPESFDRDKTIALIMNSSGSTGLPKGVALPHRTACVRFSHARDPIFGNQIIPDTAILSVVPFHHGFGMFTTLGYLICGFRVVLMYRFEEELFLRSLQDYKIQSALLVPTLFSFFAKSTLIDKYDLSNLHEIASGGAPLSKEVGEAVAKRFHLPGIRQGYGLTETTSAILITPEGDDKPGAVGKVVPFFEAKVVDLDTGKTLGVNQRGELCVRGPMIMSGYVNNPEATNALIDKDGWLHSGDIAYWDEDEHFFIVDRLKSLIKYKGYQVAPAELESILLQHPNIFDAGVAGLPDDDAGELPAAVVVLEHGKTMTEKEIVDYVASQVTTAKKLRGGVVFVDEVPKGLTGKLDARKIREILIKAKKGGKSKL
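Biochemical qHTS of compounds, final roughly 60 µM downward over six points, against 10 nM purified firefly luciferase using Km concentrations of substrates (10 uM D-luciferin, 10 uM ATP) in Tris acetate pH 7.5 buffer; luminescence output.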
Active calls of the source: *; ? = inconclusive; . = no result shown. Calls come from the whole dose curve; as a rule, active = well fitted curve in the direction sought with a large enough effect; inconclusive = small, poorly fitted or top-dose-only effect, or another doubt; inactive = no such curve, though single readings can be large; an effect the other way counts as inactive or inconclusive. Potency is the fitted concentration of half-maximal effect.

SMILES	ELG1 genotox	SMN2 splice enh	KinaseGlo FLuc	NPC1 prom act	Rab9 prom act	FLuc counter
O=C(/C=C\Nc1ccc2c(c1)OCO2)c1ccc2c(c1)OCO2	2.31µM*	?	?	3.98µM*	0.794µM*	0.135µM*
COc1ccc(/C=C/C(=O)Nc2ccncc2)cc1OC	0.6%	.	0.0%	-0.5%	-1.4%	-2.8%
CC(/C=N/NC(=O)Cc1cc(=O)[nH][nH]1)=C\c1ccccc1	2.0%	-12.7%	-6.6%	-2.6%	-11.3%	15.1µM*
CC(Nc1ccc2c(c1)OCCO2)C(=O)Nc1ccc2c(c1)OCO2 (stereo not drawn)	5.5%	-10.5%	-0.9%	-0.8%	-7.7%	-10.7%
Cc1ccc(Nc2nnc(C(C)(C)C)c(=O)n2N)cc1	6.9%	3.2%	-0.7%	-2.7%	-6.8%	-13.5%
C(=N\Nc1nc2ccccc2[nH]1)/c1ccc2c(c1)OCCO2	?	.	.	?	1.41µM*	0.757µM*
Cc1ccc(NC(=O)CCS(=O)(=O)c2ccc3nc(C)sc3c2)cc1	5.0%	.	.	-5.0%	-2.0%	-0.5%
Cc1ccc(C2=NC(=O)/C(=C/c3cc(O)c(O)c(Br)c3)S2)cc1	-9.2%	-10.3%	10µM*	-7.5%	-11.0%	8.49µM*
O=C(Nc1ccc(Br)c(C(F)(F)F)c1)c1ccc(C(F)(F)F)cc1	-12.2%	.	.	2.1%	-2.9%	?
Cc1cccc(/C=N/Nc2ccc3ccccc3n2)c1	0.231µM*	-36.2%	?	?	?	0.0757µM*
c1ccc2c(Oc3ccc4c(c3)OCO4)nncc2c1	?	10µM*	-12.8%	1.26µM*	0.631µM*	6.01µM*
ClC(Cl)(Cl)c1nc(N/N=C/c2ccncc2)c2ccccc2n1	-7.2%	2.2%	3.8%	-3.3%	1.1%	-1.1%
CC(=O)Nc1nc(CCN2C(=O)c3ccccc3C2=O)cs1	0.0%	-12.9%	-0.7%	-2.1%	-4.7%	6.4%
O=C(/C=C/c1ccccc1)c1ccc2c3c(cccc13)CC2	?	.	.	16.2%	1.2%	12µM*
COc1ccc(OC)c2c(N3CC(C)OC(C)C3)cc(C(F)(F)F)nc12 (stereo not drawn)	?	.	.	2.82µM*	3.16µM*	7.57µM*
COc1ccccc1CN1CCN(C(=O)c2ccncc2)CC1	-7.5%	27.6%	18.0%	-3.4%	-6.2%	0.5%
N/C(Cc1ccccc1)=N\OC(=O)c1cccc2ccccc12	3.3%	29.5%	-6.2%	-2.5%	6.1%	?
COc1ccc(-c2cc(-c3cc(OC)ccc3O)[nH]n2)cc1	9.2µM*	?	0.5%	?	?	23.9µM*
COc1cc(NC(=O)c2cccc3c2C(=O)N(Cc2cccnc2)C3)cc(OC)c1OC	-0.2%	?	2.3%	-6.1%	-8.3%	0.5%
COc1ccc(N=Cc2cccc(C)c2O)cc1Cl	1.9%	6.8%	-2.9%	-3.7%	10.2%	26.9µM*
O=C(Cc1ccc([N+](=O)[O-])cc1)Nc1nccs1	-0.8%	.	.	6.3%	0.1%	-3.2%
CCOC(=O)c1cnc2ccc(C)cc2c1Sc1ccc(F)cc1	-2.0%	-7.3%	-1.5%	10.4%	19.1%	23.9µM*
COc1ccc(O)c(-c2cc(-c3ccc(F)cc3)n[nH]2)c1	?	.	.	4.47µM*	?	15.1µM*
Cc1ccc(-c2csc3ncnc(N4CCN(Cc5ccccc5)CC4)c23)cc1	5.0%	.	.	0.3%	-3.7%	1.1%
CC(=O)c1ccc(N2CCN(C(=O)c3cc4c(C)nc5ccccc5c4o3)CC2)cc1	6.2%	.	.	-3.7%	-7.3%	1.5%
COc1ccc(OC)c(-c2csc(NC(=O)Cc3ccc(F)cc3)n2)c1	-12.8%	.	.	-6.3%	-2.0%	16.9µM*
O=C(NC(=S)Nc1cccc(CO)c1)c1ccc(-c2ccccc2)cc1	3.2%	?	-0.6%	1µM*	1.58µM*	?
COc1ccc(OCc2cc(C(=O)N(C)Cc3cnccn3)no2)c(Cl)c1	?	.	.	25.9%	?	?
